Results on 40 compounds are retold here after PubChem BioAssay (NCATS).

The structures appear in SMILES notation. “And” between values parts separate entries of the source, which are not always exact repeats. Equal entries are not always repeated. Records with an inconclusive call do not appear. Where a call stands in place of a potency, no number is given. Values without a mark were called inactive. The source made the active and inactive calls. Calls follow the shape of the dose curve; as a rule, active = well fitted cell-killing curve with a large enough effect; inconclusive = small, poorly fitted or top-dose-only effect; inactive = no such curve, though single readings can be large or run the other way.
Potency is read from the fitted curve at half-maximal effect.

The nature of this test: qHTS of pediatric cancer cell lines to identify multiple opportunities for drug repurposing: Primary screen for OHS-50 cells (AID 1347103). Also: nearly all actives have a fitted effect of over 40% in size. Particulars: OHS-50 osteosarcoma viability, CellTiter-Glo luminescence, 48 h; series mostly up to 57.3 µM; activity change, negative = cytotoxic: at the top concentration. From the text: Drug repurposing or repositioning has been offered as a strategy for drug development in oncology programs. This approach has special potential for childhood cancers and other rare or orphan diseases, where the expected return on new drug development has been a disincentive to pharmaceuticals.
In this project we exploit the poly-pharmacology of drugs to discover new indications via phenotypic screening of a panel of 19 well-characterized cell lines derived from solid tumors seen in children and adolescents. The goal is to identify approved drugs with previously unrecognized anticancer properties that has the potential to reveal new mechanisms and biological processes involved in carcinogenesis or drug resistance. We employed a titration-based paradigm (quantitative high-throughput screening or qHTS), where all compounds were tested at multiple concentrations for their effect on cell viability. Concentration-response curves (CRCs) were derived directly from the primary screen, and both potency and efficacy values were used to identify compounds with robust bioactivity profiles. We screened the NIH Chemical Genomics Center (NCGC) Pharmaceutical Collection (NPC) and Mechanism Interrogation Plate (MIPE) small molecule collections of approved and investigational compounds against these cell lines; and measured metabolically active cells after 48 hours of compound treatment as a proxy for cell viability.
Assay Submitter: Nathalia J. Martinez, National Center for Advancing Translational Sciences, National Institutes of Health, Rockville, MD, USA; email: natalia.martinez@nih.gov
[1] Shen, M et al. Quantitative high-throughput phenotypic screening of pediatric cancer cell lines identifies multiple opportunities for drug repurposing. Oncotarget 2017 Dec 19;9(4):4758-4772. PMID 29435139.
The cells were obtained from University of North Carolina (UNC), Pediatric Preclinical Testing Program (PPT), and Coriell Institute (CI).
qHTS cell viability assay:
Cells were assayed in growth media at a density of 500-1,000 cells/well. Five microliters of cells were dispensed into 1,536-well, white, solid-bottom, TC-treated plates (Greiner Bio One) using a multidrop dispenser and incubated at 37 degrees C, 5% CO2, under a humidified atmosphere for 5 hours. Twenty-three nanoliters of compounds and controls (neutral control DMSO or positive control bortezomib at final concentration of 2.3 µM) were subsequently transferred by Kalypsys pintool. For primary screens, the MIPE collection was tested at 11-point dilutions (final concentrations range from 0.78 nM to 46 µM) and the NPC collection at 8-point dilutions (final concentrations range from 0.59 nM to 46 µM). Compounds tested in follow-up screens were assayed at 11-point dilutions. Cells were incubated for 48 hours, followed by addition of 3 µL of CellTiter-Glo (Promega). After a 15 min incubation at room temperature, samples were analyzed for luminescence intensity using a ViewLux High-throughput CCD imager equipped with clear filters.
(In general: In qHTS, concentration-response curves come from the screen itself.)
For `C1CCC(C(CC2CCCCN2)C2CCCCC2)CC1` (stereo not given), the Potency was 13.8 µM (active) and 19.3 µM (active).

Consider `CNS(=O)(=O)Cc1ccc2[nH]cc(CCN(C)C)c2c1`, for which the Potency result was “inactive”.

With `CC1=NN(c2ccccc2)C(=O)C1`, the Potency entry is “inactive”.

As to `CN(C)CCc1c[nH]c2ccc(C[C@H]3COC(=O)N3)cc12`, the Potency entry is “inactive”.

For the compound `O[C@@H](CNC[C@H](O)[C@H]1CCc2cc(F)ccc2O1)[C@@H]1CCc2cc(F)ccc2O1`, the Potency is 24.3 µM (active) and 27.6 µM (active).

On to `C[C@@H]1CN(c2c(F)c(N)c3c(=O)c(C(=O)O)cn(C4CC4)c3c2F)C[C@H](C)N1`, for which the Potency entry is “inactive”.

With `COc1ccc2cc3[n+](cc2c1OC)CCc1cc2c(cc1-3)OCO2`, the Potency is 4.37 µM (active) and 7.69 µM (active).

In the case of `CO[C@@H]1[C@@H](OC(N)=O)[C@@H](O)[C@H](Oc2ccc3c(O)c(NC(=O)c4ccc(O)c(CC=C(C)C)c4)c(=O)oc3c2C)OC1(C)C`, the Potency entry was “inactive”.

With `COc1ccc2c(c1)c(CC(=O)OCC(=O)O)c(C)n2C(=O)c1ccc(Cl)cc1`, the Potency entry is “inactive”.

In the case of `CC[C@H](C)C(=O)O[C@H]1C[C@@H](C)C=C2C=C[C@H](C)[C@H](CC[C@@H]3C[C@@H](O)CC(=O)O3)[C@H]21`, the Potency was 6.92 µM (active) and 9.68 µM (active).

Regarding `Cc1ccnc2c1NC(=O)c1cccnc1N2C1CC1`, the Potency result is “inactive”.

As for `O=S(=O)(c1cccc2cnccc12)N1CCCNCC1`, the Potency entry was “inactive”.

Regarding `CC1=C(C(=O)O)N2C(=O)[C@@H](NC(=O)C(N)c3ccccc3)[C@H]2SC1` (stereo not given in full), the “activity change, negative = cytotoxic” value is 19.4%.

Take `NC(=O)N1c2ccccc2CC(=O)c2ccccc21`: the “activity change, negative = cytotoxic” value was 8.88%.

Regarding `O=C(O)c1cccnc1`, the “activity change, negative = cytotoxic” value is -4.43%.

With `CNCC[C@H](Oc1cccc2ccccc12)c1cccs1`, the Potency was 15.5 µM (active).

With `N[C@@H](Cc1ccc(O)c(O)c1)C(=O)O`, the “activity change, negative = cytotoxic” value was -11.4%.

In the case of `NCCCC(O)(P(=O)(O)O)P(=O)(O)O`, the Potency result was “inactive”.

Turning to `CC(C)NCC(O)c1ccc(NS(C)(=O)=O)cc1` (stereo not given), the “activity change, negative = cytotoxic” value was 112%.

Consider `CS(=O)(=O)c1ccc([C@@H](O)[C@@H](CO)NC(=O)C(Cl)Cl)cc1`, for which the Potency result was “inactive”.

On to `CCOC(=O)[C@H](CCc1ccccc1)N[C@H]1CCc2ccccc2N(CC(=O)O)C1=O`, for which the Potency was 24.3 µM (active).

`O=C(O)CCn1c2c(c3ccccc31)C[C@H](NS(=O)(=O)c1ccc(F)cc1)CC2`: the Potency result was “inactive”.

As for `Cc1cccc(Nc2ccncc2S(=O)(=O)NC(=O)NC(C)C)c1`, the Potency result is “inactive”.

As for `Nc1nc(N)nc(-c2cc(Cl)ccc2Cl)n1`, the Potency result was “inactive”.

With `NC1(c2ccc(-c3nc4ccn5c(=O)[nH]nc5c4cc3-c3ccccc3)cc2)CCC1`, the Potency is 344 nM (active) and 692 nM (active).

For `O=P(O)(O)C(O)(Cc1cccnc1)P(=O)(O)O`, the Potency entry is “inactive”.

As to `NC(N)=NC(N)=NCCc1ccccc1`, the Potency was 11 µM (active) and 3.85 µM (active).

Regarding `COc1cc(NS(=O)(=O)c2ccc(N)cc2)nc(OC)n1`, the Potency result was “inactive”.

Turning to `O=c1oc2c(O)c(O)cc3c(=O)oc4c(O)c(O)cc1c4c23`, the “activity change, negative = cytotoxic” value is 10.5% [at 19.7 µM].

As to `O=NN(CCCl)C(=O)NC1CCCCC1`, the Potency result was “inactive”.

Turning to `CN1CCN(c2c(F)cc3c(=O)c(C(=O)O)cn(CCF)c3c2F)CC1`, the Potency entry was “inactive”.

As for `CCn1cc(C(=O)O)c(=O)c2cc(F)c(N3CCNCC3)cc21`, the Potency entry is “inactive”.

As for `O=C(O)c1cn(C2CC2)c2cc(N3CCNCC3)c(F)cc2c1=O`, the Potency result is “inactive”.

Take `OC(Cn1cncn1)(Cn1cncn1)c1ccc(F)cc1F`: the Potency entry is “inactive”.

`Cc1onc(-c2ccccc2Cl)c1C(=O)N[C@@H]1C(=O)N2[C@@H]1SC(C)(C)[C@@H]2C(=O)O`: the Potency result is “inactive”.

For `O=c1cc(O)c(Cl)c[nH]1`, the “activity change, negative = cytotoxic” value is 23.4%.

With `CO[C@@]12[C@H](COC(N)=O)C3=C(C(=O)C(C)=C(N)C3=O)N1C[C@@H]1N[C@@H]12`, the Potency is 3.85 µM (active).

In the case of `CCCCS(=N)(=O)CCC(N)C(=O)O` (stereo not given), the “activity change, negative = cytotoxic” value is -12.5%.

As to `Cc1cccc(N(C)C(=S)Oc2ccc3ccccc3c2)c1`, the Potency was 24.6 µM (active).

For `O=C(N[C@H](CO)[C@H](O)c1ccc([N+](=O)[O-])cc1)C(Cl)Cl`, the Potency entry was “inactive”.
